GRK2 aptamer HTS: blocks RNA aptamer binding to human GRK2. P25098. bead flow cytometry, FAM-aptamer displacement from GRK2. inhibition of aptamer binding, % at 10 µM. 330,000 compounds, 0.59% hits. AID 488847;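 active means inhibition of aptamer binding above 40%, roughly 3 SD of noise, on plates passing a quality check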;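 further: median bead fluorescence of bound FAM aptamer so fluorescent compounds give negative values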
TLR9-MyD88 inh: TLR9-MyD88 interaction inhibition | Q9NR96+Q99836 | CHO BLA complementation TLR9-MyD88, CCF4 FRET ratio | inhibition, % at 4.98 µM | 340,000 compounds, 0.21% hits;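 active means inhibition above the mean over all tested compounds plus 3 SD, cut at about 21% in these data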;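 further: 0% = DMSO only wells and 100% = clavulanate BLA inhibitor control wells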
ANO1 block: blocks the mouse calcium-activated chloride channel TMEM16A; HEK293 TMEM16A/YFP iodide influx fluorescence, ionomycin; normalized B-score (activity score, 25-100; higher = stronger inhibition) at 10 µM; 310,000 compounds, 1.2% hits; AID 588511;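 active means ratio plate-corrected score three or more library SD toward inhibition, starting fluorescence score within five deviations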;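 further: score derived from kinetic fluorescence span divided by baseline fluorescence per well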
NOD2-RIPK2 inh: blocks binding of human NOD2 to RIPK2 | O43353 | CHO BLA complementation NOD2-RIPK2, CCF4 ratio | inhibition, % at 4.98 µM | 360,000 compounds, 0.38% hits | AID 624267; in the data active means inhibition above about 21%;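 further: 0% = vehicle only and 100% = reference blocker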
TLR4-MyD88 BLA: TLR4-MyD88 interaction inhibition in cells. 200,000 compounds, 0.18% hits. AID 861. O00206+Q99836. inhibition, % at 8.4 µM. HeLa CL3-4 TLR4/MyD88 BLA complementation, FRET ratio; in the data active means inhibition above about 25%;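 further: 0% = vehicle and 100% = reference inhibitor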
ANO1 activ: mouse TMEM16A channel activation, primary screen. HEK293 TMEM16A/YFP-H148Q/I152L, iodide quench fluorescence; stronger effect = lower value. B-score at 10 µM. Q8BHY3. AID 623877. 340,000 compounds, 0.3% hits;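 active means fluorescence-ratio B-score plate-corrected deviation score at least 3 library SD below zero, with starting fluorescence score within 5 deviations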;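 further: channel opened by trigger with iodide after compound preincubation; score built on the fluorescence ratio of max minus min over baseline; more negative score means more quench and so TMEM16A activation or potentiation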
TLR9-MyD88 conf: TLR9-MyD88 interaction inhibition, confirmation; shares compounds with TLR9-MyD88 inh; CHO TLR9/MyD88 BLA complementation, CCF4 FRET ratio; inhibition, % at 4.98 µM; 680 compounds, 51% hits; AID 540250;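 active means mean inhibition across three repeats above about 21% taken from the earlier screen, limit read from the data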;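 further: blue over green emission ratio reports constitutive TLR9 MyD88 association via BLA complementation; 0% = DMSO vehicle wells and 100% = clavulanate BLA inhibitor wells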
Target sequence (Q9NR96 whole entry, looked up): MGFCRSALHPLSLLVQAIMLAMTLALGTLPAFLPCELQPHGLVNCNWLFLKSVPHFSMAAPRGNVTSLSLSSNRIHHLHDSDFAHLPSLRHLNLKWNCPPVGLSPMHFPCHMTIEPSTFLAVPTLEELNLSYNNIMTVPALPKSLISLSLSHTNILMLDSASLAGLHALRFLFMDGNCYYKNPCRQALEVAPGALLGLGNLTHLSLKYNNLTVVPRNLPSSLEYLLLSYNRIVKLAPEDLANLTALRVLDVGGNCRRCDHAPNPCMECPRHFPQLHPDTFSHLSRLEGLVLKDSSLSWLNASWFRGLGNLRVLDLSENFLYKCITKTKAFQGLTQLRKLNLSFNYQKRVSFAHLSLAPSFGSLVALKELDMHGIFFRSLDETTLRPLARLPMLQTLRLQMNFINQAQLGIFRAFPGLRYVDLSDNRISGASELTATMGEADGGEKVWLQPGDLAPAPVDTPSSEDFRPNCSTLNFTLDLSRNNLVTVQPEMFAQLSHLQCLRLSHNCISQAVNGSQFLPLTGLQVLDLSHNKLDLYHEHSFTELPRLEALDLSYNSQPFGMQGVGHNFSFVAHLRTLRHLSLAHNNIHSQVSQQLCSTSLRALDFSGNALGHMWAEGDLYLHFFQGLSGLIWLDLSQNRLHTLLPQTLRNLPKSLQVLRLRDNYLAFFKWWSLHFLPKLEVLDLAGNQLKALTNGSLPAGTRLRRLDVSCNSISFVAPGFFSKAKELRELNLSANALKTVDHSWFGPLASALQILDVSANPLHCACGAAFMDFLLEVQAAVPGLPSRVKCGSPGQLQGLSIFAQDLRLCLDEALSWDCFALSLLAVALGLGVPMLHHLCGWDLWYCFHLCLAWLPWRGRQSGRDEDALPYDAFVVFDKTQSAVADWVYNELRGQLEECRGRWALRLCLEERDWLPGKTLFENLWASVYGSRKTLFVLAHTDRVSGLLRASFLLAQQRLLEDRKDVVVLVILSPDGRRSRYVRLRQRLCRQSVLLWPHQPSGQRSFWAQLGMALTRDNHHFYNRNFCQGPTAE
BLA counter-1: beta-lactamase reporter inhibition, counter-screen artifact | shares compounds with TLR9-MyD88 inh | CHO-BLA cells, CCF4 FRET ratio, BLA reporter | inhibition, % at 4.98 µM | 680 compounds, 7% hits;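 active means mean inhibition above a 50% cutoff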;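 further: counterscreen of TLR9-MyD88 hits on CMV-driven BLA in CHO-K1 cells; 0% = DMSO alone and 100% = clavulanate blocking BLA; higher means less blue over green ratio so more BLA blockade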
TLR9 CHO tox: CHO cell toxicity counter-screen for TLR9-MyD88 inhibitors; shares compounds with TLR9-MyD88 inh; TLR9-MyD88 CHO cells cytotoxicity, luminescence; inhibition, % at 4.98 µM; 680 compounds, 39% hits; AID 588336; in the data active means inhibition above about 11%
TMEM16A reconf: re-confirmation of mouse TMEM16A chloride channel inhibitors; shares compounds with ANO1 block; HEK293 TMEM16A/YFP-H148Q, iodide quench fluorescence; ionomycin added to raise cell calcium; inhibition, % at 10 µM; 2,300 compounds, 39% hits; AID 652189;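 active means mean duplicate percent inhibition, scaled so buffer wells are 0 and the reference blocker 100, over three buffer SD above buffer mean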
TMEM16A Ca cntr: alters calcium mobilization in TMEM16A HEK293 cells, counter-screen | shares compounds with ANO1 block | TMEM16A/YFP HEK293, Fluo4 calcium mobilization | calcium response (% of ionomycin), % at 10 µM | 2,300 compounds, 2% hits;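 active means duplicate-averaged calcium signal over 20% of the ionomycin maximum, relative to buffer baseline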;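 further: each well's signal is peak minus trough fluorescence divided by its pre-addition baseline; 0% = buffer wells and 100% = ionomycin wells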
Parental YFP cnt: parental YFP-HEK293 iodide quench counter-screen activity; shares compounds with ANO1 block; ionomycin; YFP ratio F(max-min)/F0 at 10 µM; 2,300 tested, under 10 active; AID 652233;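 active means yellow fluorescent protein signal ratio exceeding the buffer control mean by over 5 SD of those controls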;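 further: ratio is mean of duplicate wells from kinetic YFP trace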
ClC-1 rat inh: selectivity of TMEM16A inhibitors: inhibition of rat ClC-1 chloride channel | shares compounds with ANO1 block | CHO ClC-1-YFP, iodide influx fluorescence quench; iodide control reads 0, buffer control 100 | ratio percent, % at 10 µM | 2,300 tested, under 10 active;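 active means duplicate-mean ratio percent above the mean of iodide-only control wells, which defines zero, plus 5 of their SD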;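 further: higher percent means stronger block of ClC-1 iodide influx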
NOD2 RIPK2 conf: confirmation of human NOD2-RIPK2 interaction inhibitors; shares compounds with NOD2-RIPK2 inh; CHO cells, NOD2-RIPK2 BLA complementation, CCF4 FRET; inhibition, % at 4.98 µM; 1,200 compounds, 70% hits;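 active means mean inhibition across replicates above a set limit taken from the earlier primary screen, cut at about 21% in these data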;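 further: 0% = DMSO-only wells and the high end = clavulanate BLA-blocked wells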
BLA counter-2: counter-screen for NOD2-RIPK2 interaction inhibitors: BLA reporter; shares compounds with NOD2-RIPK2 inh; CHO BLA reporter, CCF4 FRET ratio, counterscreen; inhibition, % at 4.98 µM; 1,200 compounds, 57% hits;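 active means mean inhibition above the low-control mean inhibition plus three low-control SD, cut at about 11% in these data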;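 further: 0% = DMSO only wells and 100% = clavulanate high control wells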
The depositor's hits bear a star; i = inactive; x = no result shown; ! = repeats disagree. Compounds with a hit are over-represented: about 2.2% of the library has one in this group of screens.

SMILES	GRK2 aptamer HTS	TLR9-MyD88 inh	ANO1 block	NOD2-RIPK2 inh	TLR4-MyD88 BLA	ANO1 activ	TLR9-MyD88 conf	BLA counter-1	TLR9 CHO tox	NOD2 RIPK2 conf	BLA counter-2	others
CCCCNC(=S)NNc1c(Cl)cc(Cl)cc1Cl	0	7	i	-13	-2	i	x	x	x	x	x
COCCN(CC(=O)Nc1cccc(C)c1C)C(=O)C1(c2ccc(Cl)cc2)CCC1	0	0	x	-6	x	i	x	x	x	x	x
CN(c1ccccc1)c1ccc(/C=C/[N+](=O)[O-])cc1	2	26*	i	75*	10	i	28*	11	81*	89*	29*
CCCCCCN1C[C@@H](O)[C@H](n2cc(C3CC3)nn2)C[C@@H]1c1ccc(C)cc1	x	2	x	-2	x	x	x	x	x	x	x
O=C(c1ccc(F)cc1)c1ccc(-c2ccc(F)cc2)nc1	0	5	i	-2	x	i	x	x	x	x	x
O=Nc1c(O)n(Cc2c(Cl)cccc2Cl)c2ccccc12	1	35*	i	29*	-3	i	14	24	6	36*	42*
CCn1c(SCC(=O)NCC2CCCO2)nnc1-c1ccccc1 (centres undefined)	0	-9	i	-25	1	i	x	x	x	x	x
C=CCc1ccc(OCCOCCOc2cccc3cccnc23)c(OC)c1	5	-1	i	5	11	i	x	x	x	x	x
COc1ccc(C2=Nc3ccccc3N(C(=O)c3ccc(C(F)(F)F)cc3)C2C(=O)Nc2ccc3c(c2)OCCO3)cc1 (centres undefined)	x	x	x	0	x	x	x	x	x	x	x
O=C1/C(=C/c2cccc(F)c2)Oc2cc(O)ccc21	3	25*	i	32*	x	i	10	15	2	44*	42*
O=C(Nc1ccccc1)c1nnsc1S(=O)c1ccc(Cl)cc1 (centres undefined)	0	23*	i	33*	23	-9.3*	37*	7	97*	78*	25*
Clc1ccccc1/C=N/NC1=Nc2cccc3cccc1c23	0	31*	i	36*	14	i	13	12	11*	30*	29*
CCOc1ccc(S(=O)(=O)NCCCn2ccnc2)cc1	0	13	i	4	x	i	x	x	x	x	x
COc1ccc2nc(SCC(=O)O)nc(C)c2c1	0	-3	i	4	-3	i	x	x	x	x	x
CS(=O)(=O)Nc1ccccc1C(=O)Nc1ccccc1Cl	0	5	i	-4	-12	i	x	x	x	x	x
Cc1ccc(C(=O)O)cc1N1C(=O)c2cccc3c([N+](=O)[O-])ccc(c23)C1=O	x	29*	i	56*	x	i	26*	22	-3	45*	39*
CC1=Nc2ccc(C)cc2/C1=C/c1c(N)n2oc(C)cc2nc1=O	0	21*!	i	55*	-8	i	15	19	4	42*	29*
COc1cc(/C=N/NC(=O)c2nonc2C)ccc1O	0	-4	i	3	7	i	x	x	x	x	x	TMEM16A reconf=i;TMEM16A Ca cntr=i;Parental YFP cnt=-0.89;ClC-1 rat inh=2
C(=N\NC1=Nc2cccc3cccc1c23)/c1ccccn1	x	-1	x	3	-4	i	x	x	x	x	x
N#CC(C#N)=C1C=CC=CN1/C(=C\c1ccco1)C(=O)c1ccc(Br)cc1	0	42*	i	91*	7	i	46*	5	98*	93*	18*
COC(=O)c1c(NC(=O)COC(=O)[C@@H](NS(=O)(=O)c2cccc(Cl)c2)C(C)C)sc2c1CCC2	0	-10	i	-13	8	i	x	x	x	x	x
CCOC(=O)c1c(C)nc2sc(C(=O)Nc3ccc(C(C)=O)cc3)c(N)c2c1-c1ccc(OC)cc1	21	22*	i	25*	23	i	18	24	16*	49*	54*
CC(C)=C[C@H]1C[C@H](C)[C@H]2CC[C@H](C)c3c(O[C@@H]4O[C@@H](C)[C@@H](O)[C@@H](O)[C@@H]4O)c(O)c(C)c1c32	x	x	x	-9	x	x	x	x	x	x	x
NC(=O)CSc1nc2scc(-c3ccco3)c2c(=O)n1-c1ccccc1	11	-27	i	3	-6	i	x	x	x	x	x
CCC(=O)Nc1ccc(C(=O)Cn2ncc(Cl)c(Cl)c2=O)cc1	1	21*	i	22*	x	i	16	2	37*	34*	9
SMILES	GRK2 aptamer HTS	TLR9-MyD88 inh	ANO1 block	NOD2-RIPK2 inh	TLR4-MyD88 BLA	ANO1 activ	TLR9-MyD88 conf	BLA counter-1	TLR9 CHO tox	NOD2 RIPK2 conf	BLA counter-2	others
N#CC(C#N)=C1C=CC=CN1/C(=C\c1ccco1)C(=O)c1ccccc1	4	23*	i	80*	-5	i	29*	9	98*	93*	17*
O=C(c1ccccc1)c1cc(Cl)ccc1N1C(=O)C=CC1=O	x	33*	x	59*	8	i	38*	8	96*	89*	23*
CCCn1c(SCC(=O)NC2CCCCC2)nnc1C1CC1	3	-6	i	-1	x	i	x	x	x	x	x
CCNc1cc2n(c(=O)n1)CCc1cc(OC)c(OC)cc1-2	1	-4	i	0	-4	i	x	x	x	x	x
CCCCCCSc1ccc(-c2nc3cnccn3c2NCCCC)cc1	26	23*	x	24*	x	i	48*	50*	-7	68*	77*
CC(=O)Nc1ccc2c(c1)Cc1cc(N3C(=O)C=CC3=O)ccc1-2	x	33*	x	33*	x	i	56*	17	99*	85*	30*

Screens (PubChem BioAssay)
